# High-throughput results: PubChem, National Center for Advancing Translational Sciences (NCATS)
# BAZ2B block: inhibitors of human BAZ2B bromodomain; AlphaScreen BAZ2B-H3K14Ac peptide displacement; Potency, µM (series often up to 114 µM), hits mostly inhibitors; Q9UIF8; 360,000 tested, 4.4% active; AID 504333; also: nearly all actives have a fitted effect of over 60% in size
#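 Compounds, titrated to a top concentration of 110 uM, were incubated 30 min at room temperature with preformed BAZ2B/acetyl-K14 H3 peptide complex (50 nM each). Proximity signal was measured by AlphaScreen after 20 min with beads.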
# G9a block: G9a (human) methyltransferase inhibition; 350,000 tested, 8.8% active; G9a H3K9 monomethylation, AlphaScreen, 2 h; Q96KQ7; AID 504332; Potency, µM (titrated, usually from 102 µM), hits mostly inhibitors; also: nearly all actives have a fitted effect of over 75% in size
# Target sequence (Q96KQ7 913-1193 limits assumed): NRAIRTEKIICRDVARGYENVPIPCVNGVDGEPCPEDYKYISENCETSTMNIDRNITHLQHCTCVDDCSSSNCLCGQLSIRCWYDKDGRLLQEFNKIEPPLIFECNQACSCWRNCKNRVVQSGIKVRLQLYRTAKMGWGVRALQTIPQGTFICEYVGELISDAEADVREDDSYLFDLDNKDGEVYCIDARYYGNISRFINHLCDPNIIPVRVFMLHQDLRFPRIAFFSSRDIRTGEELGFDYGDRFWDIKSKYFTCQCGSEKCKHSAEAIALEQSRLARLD
#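 AlphaScreen detection with an anti-monomethyl H3K9 antibody quantified product after a 2 h room-temperature reaction containing 500 nM biotinylated H3K9 peptide, 20 µM SAM and 20 nM enzyme, which had been preincubated 15 min with compound.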
# Sfp inh: inhibitors of Bacillus subtilis Sfp phosphopantetheinyl transferase | Q9F4F7 | Biochemical Sfp PPTase activity, qHTS | Potency, µM, hits mostly inhibitors | 310,000 tested, 3.5% active;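 also: the enzyme is Sfp with the accession as filed and its product quenches rhodamine fluorescence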
#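 After 15 min at room temperature with compound, 15 nM Sfp received 5 uM rhodamine-CoA plus 12.5 uM BHQ-2-ybbR (50 mM Hepes pH 7.6, 10 mM MgCl2). Rate came from the fluorescence difference over 30 min, ex 525/em 598 nm.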
# L3MBTL1 block: inhibitors of human L3MBTL1; AlphaScreen L3MBTL1–H3K9me1 peptide binding; Potency, µM (series often up to 57.1 µM), most hits filed as inhibitors; 230,000 tested, 0.66% active; AID 485360; also: nearly all actives have a fitted effect of over 60% in size
#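 L3MBTL1 (50 nM) pre-complexed 30 min with biotinylated H3(1-15)K9me1 peptide (75 nM), then compounds added for 30 min at room temperature; AlphaScreen streptavidin donor/nickel chelate acceptor beads (10 ug/mL final) read after 30 min dark incubation.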
# HP1b chromo inh: inhibitors of HP1-beta chromodomain binding to methylated histone tails; P83916; AlphaScreen HP1-beta / biotin-H3K9me3 peptide binding; Potency, µM (titrated, usually from 114 µM), most hits filed as inhibitors; 390,000 tested, 0.56% active; also: nearly all actives have a fitted effect of over 70% in size
# Target sequence (P83916 whole entry, looked up): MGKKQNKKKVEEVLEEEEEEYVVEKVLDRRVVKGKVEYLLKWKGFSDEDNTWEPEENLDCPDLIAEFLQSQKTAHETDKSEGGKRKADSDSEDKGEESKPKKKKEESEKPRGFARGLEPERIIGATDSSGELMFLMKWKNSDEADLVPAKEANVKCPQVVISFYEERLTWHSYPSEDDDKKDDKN
#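 HP1-beta protein (50 nM final) preincubated 30 min at room temperature with biotinylated H3(1-18)K9me3 peptide (50 nM) in PBS pH 7.4, 0.01% Tween-20, then compound added for 30 min. AlphaScreen streptavidin donor/nickel chelate acceptor beads (10 ug/mL final), 30 min dark, luminescence read.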
# JMJD2A Tudor inh: blocks the human JMJD2A Tudor domain | O75164 | AlphaScreen JMJD2A-Tudor / H3K4me3 peptide binding | Potency, µM (top dose mostly 114 µM), usual class: inhibitors | 390,000 tested, 4.4% active | AID 504339; also: nearly all actives have a fitted effect of over 50% in size
# Numbers stand for hits; - = inactive; ? = inconclusive; . = not tested or not shown; ! = a repeat was not active; [ ] = dose if it differs, or a comment. This is a sample that favours compounds with a hit; in the whole collection about 12% have one here. Calls follow the shape of the dose curve; as a rule, active = well fitted curve in the direction sought with a large enough effect; inconclusive = small, poorly fitted or top-dose-only effect, or another doubt; inactive = no such curve, though single readings can be large; an effect the other way counts as inactive or inconclusive.
SMILES,BAZ2B block,G9a block,Sfp inh,L3MBTL1 block,HP1b chromo inh,JMJD2A Tudor inh
COCCSc1nnc(NC(=O)c2cc(C(=O)OC)cc([N+](=O)[O-])c2)s1,-,50µM,-,-,-,-
CCc1ccc(CC(=S)N2CCOCC2)cc1,-,-,-,.,-,-
COc1cc(-c2nc3ccccn3c2/N=C/c2cc(OC)c(OC)c(OC)c2)ccc1O,.,.,.,.,-,45µM
COc1ccc(O)c(/C=N/c2sc(C)c(C)c2C#N)c1,-,?,?,.,?,79µM
O=C(O)CNC(=O)c1ccc(NS(=O)(=O)c2ccc3ccccc3c2)cc1,?,39.8µM,-,.,-,-
Brc1ccc(CN2CCN(c3ccccn3)CC2)s1,44.7µM,14.1µM,-,.,?,7.94µM
O=[N+]([O-])c1cccc(CNc2ccc3c(c2)CCC3)c1,20µM,13µM,?,-,40µM,1.4µM
Cc1ccccc1CC1(CO)CCCN(C(=O)c2ccc(F)cc2)C1 (stereo not drawn),-,-,-,-,-,-
COc1ccc(CSc2nc3ccncc3n2Cc2nc(-c3ccc(OC)c(OC)c3)oc2C)cc1,-,?,.,.,-,?
NC(=O)C1CCN(C2=C(NS(=O)(=O)c3ccc(Br)cc3)C(=O)c3ccccc3C2=O)CC1,40µM,.,-,.,?,79µM
CC(C)(CN1CCN(C(c2ccccc2)c2ccccc2)CC1)NS(=O)(=O)c1ccccc1,-,-,-,.,-,-
CC(C)(C)NCc1cc(Br)ccc1OCc1cccs1,-,18µM,-,-,-,-
O=C1c2ccccc2CCC1CNCCc1ccc(O)cc1 (stereo not drawn),.,7.9µM,56µM,.,.,.
O=C(c1cccc([N+](=O)[O-])c1)N1CCCN(C(=O)c2cccc([N+](=O)[O-])c2)CC1,-,-,-,-,-,-
O=C(NNc1ccccc1[N+](=O)[O-])Nc1ccccc1,?,?,-,.,-,-
CCCOC(=O)c1ccc(NC(=O)Cc2cccs2)cc1,?,-,-,-,-,-
Cc1cc2cc(CNC(=O)c3cc4ccccc4o3)ccc2n1C,?,?,-,-,.,.
COc1cccc(C(=O)N2CCc3c([nH]c4ccccc34)C2c2ccc(SC)cc2)c1 (stereo not drawn),-,?,.,.,-,?
CCc1ccc(Cn2nnc(C(=O)Nc3ccc(C)cc3)c2N)cc1,-,-,.,.,-,-
Cc1cccc(-n2nc3c(c2NC(=O)CCCl)CSC3)c1,-,-[2.33 µM],45µM,.,-,-
OCCC1CN(CC2CCCCC2)CCN1C1CCCC1 (stereo not drawn),-,-[0.501 µM],-,-[2.29 µM],-,-
COc1ccc(OC)c(CNC(=O)c2cc(=O)[nH]c3ccc(S(=O)(=O)N4CCCCC4C)cc23)c1 (stereo not drawn),-,-,.,.,-,?
CCOC(=O)c1c(C)n(OCc2ccccc2)c2ccc3c(no[n+]3[O-])c12,-,-,79µM,-,-,-
COc1cc(CNCc2cccnc2)ccc1OCc1ccccc1,-,-,-,-,-,-
O=C(CNC(=O)C(c1ccccc1)c1ccccc1)OCC(=O)c1ccc2ccccc2c1,.,.,.,.,-,-
SMILES,BAZ2B block,G9a block,Sfp inh,L3MBTL1 block,HP1b chromo inh,JMJD2A Tudor inh
COc1cccc2[nH]c(C(=O)NN)c(N)c12,?,50µM,-,-,-,?
CCCCN1C(=O)C(=O)N(CC(=O)NC2CCCc3ccccc32)C1=O (stereo not drawn),-,-,-,-,?,5µM
Cc1cccc(C2NC(=O)c3c(sc4c3CCN(C)C4)N2)c1O (stereo not drawn),-,?,.,.,-,-
O=C(O)c1ccc(NC(=O)c2ccco2)c(NC(=O)c2ccco2)c1,-,?,-,.,-,-
COc1ccc(N=Nc2ccc(CO)cc2)cc1,.,.,.,.,-,?
O=C(Oc1oc(-c2ccco2)nc1C=Nc1ccccc1)c1ccoc1,-,7.08µM,20µM,-,-,-
COc1cc(C(=O)N/N=C(\C)Cc2ccccc2)cc(OC)c1OC,-,-,-,-,-,8.9µM
CCCOc1cccc(C2C(C(=O)c3ccco3)=C(O)C(=O)N2c2nnc(C)s2)c1 (stereo not drawn),-,?,-,.,-,-
CC12CCC(C(=O)NCc3ccc4c(c3)OCO4)(C(=O)C1=O)C2(C)C (stereo not drawn),-,45µM,-,.,-,-
Nc1nc(-c2ccccn2)nc(N)c1Cc1ccc(Cl)cc1Cl,7.9µM,-,?,3.5µM,-,89µM
N#Cc1c(NC(=O)c2cnccn2)sc2c1CCCC2,-,?,25µM,-,-,?
COc1cccc(/C=N/n2c(COc3ccccc3)n[nH]c2=S)c1OC,-,8.91µM,-,.,-,28.2µM
Cc1[nH]n(-c2ccccc2)c(=O)c1/C=N/NC(=O)C(C)C,32µM,-,-,-,-,79µM
C=CCOc1ccc(/C=C2/C(=O)ON=C2C)cc1OC,-,50µM,45µM,.,-,-
CC1CCN(CCCCOc2cccc(Br)c2)CC1,?,8.91µM,-,-,?,1.78µM
CCCCOc1ccc(-c2n[nH]c(=S)n2Cc2ccccc2)cc1,-,20µM,-,.,-,-
O=C(c1cnccn1)N1CCC2(CC1)CCN(c1ncccn1)CC2,.,-[12.7 µM],-,.,.,.
CCOC(=O)CSc1nc2cc(OC)ccc2cc1C#N,-,-[12.7 µM],-,.,-,-
CN(C)CC(C)(C)CNC(=O)C1CCN(Cc2ccccc2O)CC1,56.2µM,10µM,-,-,?,6.31µM
